Each structure is given as a SMILES string.

A short description of this assay: probe aEGFR binding to arrayed compounds – biochemical, biotinylated probe, 635/667 nm fluorescence, primary screen (AID 1097).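 Also: probe is a biotinylated anti-EGFR antibody binding compounds printed on slides; score combines fluorescence near 667 nm and signal to noise of each spot.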 As to conditions: small-molecule microarray, higher = more signal.
Consider `Cc1ccc(S[C@]2(C(=O)O)CC(=O)N(Cc3cc(C(F)(F)F)cc(C(F)(F)F)c3)[C@@H]2c2ccc(CO)cc2)cc1`, for which the composite z-score was -0.373.

The compound `CCOC(=O)[C@H]1[C@@H]2C(=O)N3CCC[C@H]3[C@H](O[Si](C(C)C)(C(C)C)C(C)C)[C@H]2C=C2CCN(S(=O)(=O)c3ccc(C)cc3)C[C@H]21` returned a composite z-score of -0.0978.

For `CO[C@H]1O[C@H](CO)[C@@H](OC(=O)Nc2ccccc2-c2ccccc2)[C@H](OC(=O)Nc2ccc3c(c2)OCO3)[C@H]1OC(=O)Nc1ccc2c(c1)OCO2`, the composite z-score turned out to be 0.0115.

Compound `COc1ccccc1CN1C(=O)c2ccccc2[C@@]2(Cc3ccccc3N(CC(F)(F)F)C2=O)[C@@H]1c1ccc(CO)cc1` returned a composite z-score of -0.322.

For `CN(C)C(=O)[C@@]1(Cc2ccccc2CN=[N+]=[N-])N=C(c2ccc(OCCCO)cc2)O[C@H]1c1ccccc1CN=[N+]=[N-]`, the composite z-score is 0.424.

For `COc1ccc(CCN2C(=O)[C@@]3(Cc4ccccc42)c2ccccc2C(=O)N(Cc2ccccc2OC)[C@H]3c2ccc(CO)cc2)cc1`, the composite z-score was -0.204.

In turn, `O=C1C2C=CC(C(O)c3ccc(Br)cc3)N(Nc3ccccc3F)C2C(=O)N1c1ccccc1` (centres undefined) had a composite z-score of -0.112.

Turning to `C=CCC(OC(C)=O)[C@@H]1[C@@H](N(Cc2cccc3ccccc23)C(=O)Cc2ccc(OC)cc2)c2cc(OCCCO)ccc2N1C(=O)c1ccc2ccccc2n1` (some centres undefined), the composite z-score is -0.144.

`COC(=O)C(CC#Cc1ccc2c(c1)[C@]1(C(=O)N2)[C@H](c2ccccc2OCCO)N2[C@H](c3ccccc3)[C@H](c3ccccc3)OC(=O)[C@H]2[C@@H]1C(=O)NC[C@H](O)c1ccccc1)C(=O)OC` came in with a composite z-score of -0.147.

The record behind these values is PubChem BioAssay.
